# Results taken from PubChem BioAssay (Tox21).
# Where “and” joins values, the source holds several entries; their conditions need not be identical. Identical values can stand only once. Results filed as inconclusive are left out. Entries that show only a call come without a potency. Calls of active or inactive are those of the source. Calls come from the whole dose curve; as a rule, active = well fitted cell-killing curve with a large enough effect in the repeat runs; inconclusive = weak or mixed curves, or effect the other way; inactive = no such curve, though single readings can be large or run the other way.
# Experiment: qHTS assay to identify small molecule agonists of the vitamin D receptor (VDR) signaling pathway - cell viability counter screen (AID 743224)
# Details: VDR-bla HEK293T viability, CellTiter-Glo luminescence, 16 h; series mostly up to 62.6 µM
# In short: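 Counter screen run in the same wells as the VDR-bla reporter assay: CellTiter-Glo luminescence, 30 min at room temperature, after 16 h compound treatment at 37C of cells pre-plated for 4 h.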
# Note: nearly all actives have a fitted effect of over 50% in size.
# Potency is the fitted concentration of half-maximal effect.
row,SMILES,Potency
1,CC1=CC(=O)CC(C)(C)C1,inactive
2,Clc1cccc(Cl)c1NC1=NCCN1,inactive
3,CC1(C)C(=O)N(Cl)C(=O)N1Cl,inactive
4,CCCCCCCC(=O)O,inactive
5,O=C1O[C@H]([C@H](O)CO)C(O)=C1O,inactive
6,CS(=O)(=O)c1ccc(Cl)cc1,inactive
7,OB(O)O,inactive
8,CC(=O)OCc1ccc2c(c1)OCO2,inactive
9,CCCCCCCCCCCCCC(=O)O,inactive
10,CC1(C)[C@@H](O[C@H]2O[C@H](C(=O)O)[C@@H](O)[C@H](O)[C@H]2O[C@@H]2O[C@H](C(=O)O)[C@@H](O)[C@H](O)[C@H]2O)CC[C@]2(C)[C@H]3C(=O)C=C4[C@@H]5C[C@@](C)(C(=O)O)CC[C@]5(C)CC[C@@]4(C)[C@]3(C)CC[C@@H]12,inactive
11,Cc1ccncc1,inactive
12,O=Cc1ccc(CO)o1,inactive
13,CC(=O)Nc1ccc(CC(=O)O)cc1,inactive
14,COc1cc(NC(=O)CC(C)=O)c(OC)cc1Cl,inactive
15,CC(COCC(C)OC(=O)c1ccccc1)OC(=O)c1ccccc1 (stereo not drawn),inactive
16,CC(C)c1ccc(C(C)C)cc1,inactive
17,O=C(NCC1CCCCN1)c1cc(OCC(F)(F)F)ccc1OCC(F)(F)F (stereo not drawn),inactive
18,C[n+]1ccn(CCO)c1,inactive
19,C=CC(=O)NCOCCCC,inactive

row,SMILES,Potency
1,O=[N+]([O-])c1cc(C(F)(F)F)ccc1Cl,inactive
2,CCCCC(=O)O,inactive
3,C1CCCNCC1,inactive
4,COc1ccc2cc3[n+](cc2c1OC)CCc1cc2c(cc1-3)OCO2,inactive
5,Nc1nc(N)c2nc(-c3ccccc3)c(N)nc2n1,inactive
6,COc1ccc([C@@H]2CC(=O)c3c(O)cc(O[C@@H]4O[C@H](CO[C@@H]5O[C@@H](C)[C@H](O)[C@@H](O)[C@H]5O)[C@@H](O)[C@H](O)[C@H]4O)cc3O2)cc1OC,inactive
7,CCCN(CCC)C(=O)SCC,inactive
8,CC/C(C)=N/O,inactive
9,CC/C=C(\C(=O)N[C@@H]1C(=O)N2C(C(=O)OCOC(=O)C(C)(C)C)=C(COC(N)=O)CS[C@H]12)c1csc(N)n1,inactive
10,COC(=O)CCCCC(=O)OC,inactive
11,C[Si](C)(C)N[Si](C)(C)C,inactive
12,COC(=O)/C=C\C(=O)OC,inactive
13,O=C1C(N(CO)C(=O)NCO)N(CO)C(=O)N1CO (stereo not drawn),inactive
14,NC(N)=S,inactive
15,c1cnc2c(c1)ccc1cccnc12,1.97 µM (active) and 2.75 µM (active) and 436 nM (active)
16,Nc1cccc(N)n1,inactive
17,OCC(CO)(CO)CO,inactive
18,Oc1ccc(Cc2ccccc2O)cc1,inactive

# Experiment: qHTS assay to identify small molecule antagonists of the vitamin D receptor (VDR) signaling pathway - cell viability counter screen (AID 743225)
# Details: VDR-bla HEK293T viability, CellTiter-Glo luminescence, 16 h; series mostly up to 61 µM
# In short: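 Luminescent cell viability (CellTiter-Glo) in VDR-bla HEK 293T cells after 16 h compound exposure at 37C in the presence of 3 nM final 1-alpha,25-dihydroxy vitamin D3.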
row,SMILES,Potency
1,CC1=CC(=O)CC(C)(C)C1,inactive
2,Clc1cccc(Cl)c1NC1=NCCN1,inactive
3,CC1(C)C(=O)N(Cl)C(=O)N1Cl,inactive
4,CCCCCCCC(=O)O,inactive
5,O=C1O[C@H]([C@H](O)CO)C(O)=C1O,inactive
6,CS(=O)(=O)c1ccc(Cl)cc1,inactive
7,OB(O)O,inactive
8,CC(=O)OCc1ccc2c(c1)OCO2,inactive
9,CCCCCCCCCCCCCC(=O)O,inactive
10,CC1(C)[C@@H](O[C@H]2O[C@H](C(=O)O)[C@@H](O)[C@H](O)[C@H]2O[C@@H]2O[C@H](C(=O)O)[C@@H](O)[C@H](O)[C@H]2O)CC[C@]2(C)[C@H]3C(=O)C=C4[C@@H]5C[C@@](C)(C(=O)O)CC[C@]5(C)CC[C@@]4(C)[C@]3(C)CC[C@@H]12,inactive
11,Cc1ccncc1,inactive
12,O=Cc1ccc(CO)o1,inactive
13,CC(=O)Nc1ccc(CC(=O)O)cc1,inactive
14,COc1cc(NC(=O)CC(C)=O)c(OC)cc1Cl,inactive
15,CC(COCC(C)OC(=O)c1ccccc1)OC(=O)c1ccccc1 (stereo not drawn),inactive
16,CC(C)c1ccc(C(C)C)cc1,inactive
17,O=C(NCC1CCCCN1)c1cc(OCC(F)(F)F)ccc1OCC(F)(F)F (stereo not drawn),inactive
18,C[n+]1ccn(CCO)c1,inactive

row,SMILES,Potency
1,C=CC(=O)NCOCCCC,inactive
2,O=[N+]([O-])c1cc(C(F)(F)F)ccc1Cl,inactive
3,CCCCC(=O)O,inactive
4,C1CCCNCC1,inactive
5,Nc1nc(N)c2nc(-c3ccccc3)c(N)nc2n1,inactive
6,COc1ccc([C@@H]2CC(=O)c3c(O)cc(O[C@@H]4O[C@H](CO[C@@H]5O[C@@H](C)[C@H](O)[C@@H](O)[C@H]5O)[C@@H](O)[C@H](O)[C@H]4O)cc3O2)cc1OC,inactive
7,CCCN(CCC)C(=O)SCC,inactive
8,CC/C(C)=N/O,inactive
9,CC/C=C(\C(=O)N[C@@H]1C(=O)N2C(C(=O)OCOC(=O)C(C)(C)C)=C(COC(N)=O)CS[C@H]12)c1csc(N)n1,inactive
10,COC(=O)CCCCC(=O)OC,inactive
11,C[Si](C)(C)N[Si](C)(C)C,inactive
12,COC(=O)/C=C\C(=O)OC,inactive
13,O=C1C(N(CO)C(=O)NCO)N(CO)C(=O)N1CO (stereo not drawn),inactive
14,NC(N)=S,inactive
15,c1cnc2c(c1)ccc1cccnc12,5.49 µM (active) and 7.76 µM (active)
16,Nc1cccc(N)n1,inactive
17,OCC(CO)(CO)CO,inactive
18,Oc1ccc(Cc2ccccc2O)cc1,inactive
